From PubChem BioAssay (Tox21) come the findings set out here.

Structures are written as SMILES. Values joined by “and” are separate entries in the source; they are usually repeats but may differ in a detail not shown here. Identical values can stand only once. Records with an inconclusive call do not appear. A number with no mark means an inactive call. Active and inactive are the calls of the source. Calls follow the shape of the dose curve; as a rule, active = well fitted cell-killing curve with a large enough effect in the repeat runs; inconclusive = weak or mixed curves, or effect the other way; inactive = flat fitted curve, though single readings scatter.
% is scaled to controls: 0 for no effect and ±100 for the full control effect; potency is read from the fitted curve at half-maximal effect.

The test is described as follows: qHTS RealTime-Glo MT Cell Viability Assay in HEK293 cells - 24 hour (AID 1224886). Also: nearly all actives have a fitted effect of over 50% in size. As to activity change, negative = cytotoxicity: top concentration of the series differs between compounds. Particulars: RealTime-Glo luminescence; series mostly up to 76.8 µM; activity change, negative = cytotoxicity: at the top concentration. The text has this: National Center for Advancing Translational Sciences [NCATS]
NIH Chemical Genomics Center [NCGC]
U.S. Environmental Protection Agency [EPA]
National Institutes of Environmental Health Sciences [NIEHS]
National Toxicology Program [NTP]
U.S. Food and Drug Administration [FDA]
Measure of cell viability is critical in the cell-base assay. Analysis of cell viability is necessary for the characterization of cell responses to cytotoxic drugs and environmental stress. A RealTime-Glo MT Cell Viability Assay to monitor cell viability in real time of continues cell culture during 40 hours of compound treatment was used to screen Tox21 10K library compounds in Hek293 cells. The RealTime-Glo MT Cell Viability Assay is a nonlytic, homogeneous, bioluminescent method to measure cell viability in real time using a simple, plate-based method. The assay involves adding NanoLuc luciferase and a cell-permeant prosubstrate to cells in culture. Viable cells reduce the proprietary prosubstrate to generate a substrate for NanoLuc luciferase. This substrate diffuses from cells into the surrounding culture medium, where it is rapidly used by the NanoLuc Enzyme to produce a luminescent signal. The signal correlates with the number of viable cells, making the assay well suited for cytotoxicity studies.
Tox21 Assay Protocol Summary:
The mixture of Hek293 cell suspension and reagents were dispensed at 600cells/6 ul/well in 1536-well tissue culture treated black solid bottom plates using a Multidrop dispenser. After the assay plates were incubated at a 37 C/5% CO2 incubator for 5 hours, 23 nL of compounds dissolved in DMSO, positive and negative controls was transferred to the assay plate by a pintool work station. The plates were incubated at 37 C for 40 hours. The luminescence intensity were measured at 0h, 8h, 16h, 24h, 32h and 40h time points using ViewLux plate reader during compound treatment.
On the technique in general: Quantitative high-throughput screening tests each substance at several concentrations.
Take `CCCCC#N`: the “activity change, negative = cytotoxicity” value is 1.84%.
Regarding `Cc1cnc(C2=NC(C)(C(C)C)C(=O)N2)c(C(=O)O)c1` (stereo not given), the “activity change, negative = cytotoxicity” value is 7.82%.
The same measure, in the same setting: the result for `CC1(C)CC(=O)CC(C)(C)N1[O]` reads -1.4%; that for `COc1cc(CC#N)cc(OC)c1OC`, 3.04% [at 35.3 µM]; that for `CN(C1CCCCC1)C1CCCCC1`, 0.696%.
Still for that read-out and setting: the result for `O=C(Cl)OCCOCCOC(=O)Cl` reads 5.06%.
Turning to `c1ccc2c(c1)sc1ccccc12`, the Potency result was “inactive”.
For the compound `COc1ccccc1N1CCNCC1`, the “activity change, negative = cytotoxicity” value was 2.41% [at 35.3 µM].
On the same count and under the same terms, the same measure for `CC(C)OC(=O)Cc1ccccc1`: 3.22%.
Consider `C[C@H]1[C@@H]2Cc3ccc(O)cc3[C@@]1(C)CCN2C`, for which the “activity change, negative = cytotoxicity” value was -2.62% [at 200 µM].
With `O=C(O)COc1cc(Cl)c(Cl)cc1Cl`, the “activity change, negative = cytotoxicity” value is 12.6%.
Regarding `CCCCCCCCP(=O)(O)O`, the “activity change, negative = cytotoxicity” value was -4.27%.
For `O=P(OCC(Br)CBr)(OCC(Br)CBr)OCC(Br)CBr` (stereo not given), the Potency was 27.9 µM (active).
As to `C[N+]1(CCC(C(N)=O)(c2ccccc2)c2ccccc2)CCCCC1`, the “activity change, negative = cytotoxicity” value is -0.652% [at 35.3 µM].
Still for that read-out and setting: the same measure for `C=CC(=O)NC(C)(C)CC(C)=O`: 8.11%.
The same measure, in the same setting: the result for `O=C=NC1CCCCC1` reads 9.41%.
On to `CCC(C)Cl` (stereo not given), for which the “activity change, negative = cytotoxicity” value was 4.36%.
As to `CON(C)C(=O)Nc1ccc(Cl)cc1`, the “activity change, negative = cytotoxicity” value was -11%.
On the same count and under the same terms, the same measure for `CC(C)c1ccc(OP(=O)(Oc2ccc(C(C)C)cc2)Oc2ccc(C(C)C)cc2)cc1`: -30.9%; for `O=[N+]([O-])c1cc(Cl)c(Cl)cc1Cl`: -0.587%.
For the compound `CC(C)(C)NCC(O)c1ccccc1Cl` (stereo not given), the “activity change, negative = cytotoxicity” value is 3.18% [at 35.3 µM].
On to `CC(C)CCON=O`, for which the “activity change, negative = cytotoxicity” value is 0.238%.
Regarding `CC(C)(C)OOC(C)(C)CCC(C)(C)OOC(C)(C)C`, the “activity change, negative = cytotoxicity” value was 8.89%.
On the same count and under the same terms, the same measure for `C=C(C)C(=O)OCCCCOC(=O)C(=C)C`: -3.26%; for `O=C(NC(=O)c1cc(F)c(F)cc1Cl)Nc1cc(F)ccc1N1CCC(C(=O)O)CC1`: 18.3% [at 35.3 µM]; for `CC(CC(C(N)=O)(c1ccccc1)c1ccccc1)N(C)C` (stereo not given): 2.24% [at 35.3 µM].
As to `O=CC=O`, the “activity change, negative = cytotoxicity” value is 3.72%.
In the case of `O=C(O)c1cc(I)cc(I)c1I`, the “activity change, negative = cytotoxicity” value is 0.269%.
On the same count and under the same terms, the same measure for `CCNC(=O)NC(=O)/C(C#N)=N/OC`: 13.8%; for `CCOP(=O)(SC(C)CC)N1CCSC1=O` (stereo not given): 13.3%.
In the case of `Nc1ccccc1C(=O)OCC(O)CO` (stereo not given), the “activity change, negative = cytotoxicity” value was 3.55% [at 35.3 µM].
With `CC(=O)OC(c1ccccc1)C(Cl)(Cl)Cl` (stereo not given), the “activity change, negative = cytotoxicity” value is -24.4%.
On the same count and under the same terms, the same measure for `NC(=S)c1c(Cl)cccc1Cl`: -2.94%; for `CCCCC(CC)COC(=O)c1c(Br)c(Br)c(Br)c(Br)c1C(=O)OCC(CC)CCCC` (stereo not given): -5.63% [at 35.3 µM]; for `CCCCCl`: 4.74%.
The same measure, in the same setting: the same measure for `Cc1nnc(-c2ccccc2)c(=O)n1N`: -12.2%.
For `CN(C)c1ccc(N=O)cc1`, the Potency was 15.5 µM (active) and 24.5 µM (active).
On to `O=C(Cc1ccccc1)OCCc1ccccc1`, for which the “activity change, negative = cytotoxicity” value is 0.795%.
On the same count and under the same terms, the same measure for `CC(C)(C)CC(C)(C)c1ccc(O)cc1`: -21.9% [at 35.3 µM]; for `C[C@]12CC[C@H]3[C@@H](CCC4=CC(=O)CC[C@@H]43)[C@@H]1CC[C@@H]2OC(=O)CCc1ccccc1`: 1.54% [at 35.3 µM].
